# Source: PubChem BioAssay (National Center for Advancing Translational Sciences (NCATS))
# Only some compounds are listed: those with a hit (about 9% of all), similar ones and a draw of the others.
# IMPase inh – IMPase inhibition in cells | CHO-M1 cells, IP1 accumulation, HTRF TR-FRET ratio | 120,000 tested, under 10 active | AID 901 | inhibition (IP1 accumulation), % at 46.1 µM; active means well fitted curve in the direction sought with a large enough effect in the signal ratio, not every such curve was filed as active; inconclusive means small, poorly fitted or top-dose-only effect, or a change in a side signal; inactive means no such curve, though single readings can be large or run the other way; the % refers to the signal ratio;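 further: cells stimulated with carbachol in lithium chloride buffer; higher means more IMPase inhibition seen as more IP1 and lower FRET ratio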
# Target sequence (P97697 whole entry, looked up): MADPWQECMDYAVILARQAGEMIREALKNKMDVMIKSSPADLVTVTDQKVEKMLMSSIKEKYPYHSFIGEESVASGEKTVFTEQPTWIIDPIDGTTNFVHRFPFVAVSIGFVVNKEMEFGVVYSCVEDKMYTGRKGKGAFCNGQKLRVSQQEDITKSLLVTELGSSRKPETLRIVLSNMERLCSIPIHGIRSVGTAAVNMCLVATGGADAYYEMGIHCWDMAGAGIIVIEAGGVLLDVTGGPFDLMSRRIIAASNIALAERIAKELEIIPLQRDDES
#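 The IP-One HTRF competitive assay in carbachol-stimulated CHO-M1 cells quantifies cellular IP1. Compounds spanned up to 46 uM final, and activity is expressed as AC50 from concentration-response fits of the ratio and donor data.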
# HPGD block – blocks human HPGD enzyme activity. purified HPGD, NADH fluorescence kinetic, PGE2 substrate. Potency, µM, usual class: inhibitors. 4.3% of 150,000 active
# Target sequence (P15428 whole entry, looked up): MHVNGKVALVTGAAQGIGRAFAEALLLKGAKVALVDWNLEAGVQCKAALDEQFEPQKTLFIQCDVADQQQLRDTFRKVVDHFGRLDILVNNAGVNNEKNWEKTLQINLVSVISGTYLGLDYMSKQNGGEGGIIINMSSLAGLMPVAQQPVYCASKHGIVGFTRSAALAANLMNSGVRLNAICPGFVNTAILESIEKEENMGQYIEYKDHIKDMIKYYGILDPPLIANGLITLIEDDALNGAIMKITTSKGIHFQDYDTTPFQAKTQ
#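 NADH formation kinetics: reaction with 30 uM PGE2 and 1 mM NAD+ (final), 20 nM enzyme, Tris-HCl pH 8 with Tween 20, after 15 min compound preincubation at room temperature. Fluorescence change, last versus first of five reads.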
# ALDH1A1 inh – ALDH1A1 (human) enzyme inhibition | P00352 | Purified ALDH1A1, NADH fluorescence, propionaldehyde substrate | Potency, µM (doses to about 75.3 µM), actives largely listed as inhibitors | 7.3% of 220,000 active | AID 1030
# A number is an active result; n = inactive; u = inconclusive; x = not tested or not shown; [ ] = remark or other dose. Unless noted, the call rests on the fitted dose curve; in most records, active means well fitted inhibition curve with a large enough effect (not every such curve was filed as active); inconclusive means small, poorly fitted or top-dose-only effect, or another doubt; inactive means no such curve, though single readings can be large or run the other way.
SMILES,IMPase inh,HPGD block,ALDH1A1 inh
CCOC(=O)c1[nH]nc(-c2c(O)cc(C)cc2O)c1-c1csc(C)n1,n,n,n
NC(=O)c1cc2n(n1)C(C(F)(F)F)CC(c1ccco1)N2 (stereo unspecified),n,n,n
COc1ccc(-c2nc(C#N)c(N3CCN(c4cccc(Cl)c4)CC3)o2)cc1OC,n,u,u
O=C(CSc1nnnn1C1CCCC1)N1CCN(C(=O)c2ccco2)CC1,n,n,14µM
COc1ccccc1N1CCN(/N=C/c2ccc(OC)c(OC)c2OC)CC1,x,x,n
CSc1nc(-c2ccco2)nn1S(=O)(=O)c1ccc(C)cc1,n,u,u
COC(=O)c1cccc(C23CC4(C2)[C@H](CN(CC2CCCCC2)[C@@H]4c2ccccc2)C3c2ccc(Cl)nc2)c1 (stereo partly specified),x,n,n
CCN(C(=O)CN1C=NS(=O)(=O)c2ccccc21)c1ccccc1,x,n,n
c1csc(-c2nnsc2-c2nc3ccccc3[nH]2)c1,n,u,10µM
CC1CCCN(C(=O)C2CCN(CC(C)c3ccccc3)CC2)C1 (stereo unspecified),n,22µM,u
CC(C)c1ccc(N(C(=O)c2cc3ccccc3oc2=O)C2C=CS(=O)(=O)C2)cc1 (stereo unspecified),n,n,25µM
Cc1ccc(-c2nnc(N3CCN(C(=O)c4ccco4)CC3)c3ccccc23)cc1,n,n,14µM
C/C(=N/Nc1nc(C)cc(=O)[nH]1)C(=O)O,x,n,n[13.5 µM]
Cc1ccc(O)c(-c2cc3ccccc3[nH]2)c1,n,u,u
CCOC(=O)c1c(C)oc2c1c(C=NC1CCS(=O)(=O)C1)c(O)c1ccccc12 (stereo unspecified),n,n,n
COC(=O)CSc1nc(C)cc(C)c1C#N,x,x,n
COc1ccccc1CNC(=O)c1ccc(-c2ccccc2Cl)o1,x,n,14.1µM
CCOC(=O)/C(C#N)=C\c1cn(C)c2ccccc12,x,x,n
COC(=O)c1cn(C)c2ccc(S(=O)(=O)N3CCOCC3)cc2c1=O,x,x,n
Cc1ccc(S(=O)(=O)Oc2ccc(/C=C(/NC(=O)c3ccccc3)C(=O)O)cc2)cc1,x,x,13µM
CC(C)(C)OC(=O)NCCc1nnc(SCc2ccc(Cl)cc2Cl)o1,n,u,u
CC1(C)Cc2c(sc(NC(=O)c3ccco3)c2C#N)CO1,n,n,u
CC(C)c1ccc(NC(=O)c2cn(C3CCCC3)c(=O)c3c2c2ccccc2n3C)cc1,n,x,x
COc1ccccc1C(=O)Nc1ccc(S(=O)(=O)Nc2ncccn2)cc1,n,x,x
COc1ccc2nc(SCC(=O)Nc3cc(OC)c(OC)cc3C(=O)O)c(C)cc2c1,x,x,n
SMILES,IMPase inh,HPGD block,ALDH1A1 inh
CC(=O)NC(=S)Nc1ccccc1N1CCCCC1,x,x,n
COC(=O)c1ccc(/C=N/OCC(=O)NC2CCCC(C)C2C)cc1 (stereo unspecified),n,11µM,n
CC(C)C(=O)N=C1SC2CS(=O)(=O)CC2N1Cc1ccccc1 (stereo unspecified),x,n,n
O=[N+]([O-])c1cc(Br)cc(C=Nc2ccc3c(c2)OCO3)c1O,x,x,10µM
CCOc1cc(N2CCOCC2)c(OCC)cc1NC(=S)NCCCOC,x,x,n
COc1cccc(-n2c(CN3CCN(c4ccccc4)CC3)nc3ccc([N+](=O)[O-])cc3c2=O)c1,x,n,28.2µM
O=C(CCNS(=O)(=O)c1cccc2nsnc12)NC1CCCc2ccccc21 (stereo unspecified),n,n,u
O=C(CCn1nnc(-c2cccs2)n1)N1CCc2ccccc2C1,n,16µM,28µM
CCCn1c(SCC(=O)N2CCCC(C)C2)nnc1-c1cccnc1 (stereo unspecified),x,x,n
C#CCOc1ccc(-c2nnc(Nc3cccc(C)c3)c3ccccc23)cc1,n,x,x
CCCCNC(=O)CCNS(=O)(=O)c1ccc(C)cc1,n,n,n
CC(C)(C)Cc1nnc(NS(=O)(=O)Cc2ccccc2)s1,n,n,25µM
CCOC(=O)c1ccc(NC(=O)C(C)NS(=O)(=O)c2ccc(OC)cc2)cc1 (stereo unspecified),n,u,14µM
O=C(NCCN1CCOCC1)c1ccc(CS(=O)(=O)c2ccc(Cl)cc2)o1,n,n,n
S=C(NCC1CCCO1)Nc1ccc(Cl)cc1Cl (stereo unspecified),x,28µM,n
O=C(c1cc2nc(-c3ccc(F)cc3)cc(C(F)(F)F)n2n1)N1CCCC1,n,3.5µM,n
CC1(C)C(=O)C2(CCCC2)C(=O)OC1c1ccco1 (stereo unspecified),n,n,22.4µM
Cc1ccc(S(=O)(=O)N(C)Cc2ccc(C(=O)NN=C3C4CC5CC(C4)CC3C5)cc2)cc1,n,x,0.5µM
COc1ccccc1-n1c(=O)c2c3c(sc2n2c(=S)[nH]nc12)CCC3,x,x,n
CC1CCc2sc(NC(=S)NC(=O)c3ccccc3)c(C#N)c2C1 (stereo unspecified),x,n,10µM
CC(C)Cn1c2c(c(O)c(C(=O)Nc3ncccc3O)c1=O)CCCC2,n,n,7.94µM
CCCCN1Cc2cc(C(=O)c3cc(F)ccc3O)cnc2NC1=O,n,u,u
O=C(NCC1(N2CCOCC2)CCCCC1)c1ccc(Cl)c(S(=O)(=O)NCc2ccco2)c1,n,n,n
Cc1ccc(O)c(-c2cc(-c3ccccc3F)[nH]n2)c1,n,4.47µM,n
CCOC(=O)C1=C(C)Nc2nnnn2C1c1ccccc1Cl (stereo unspecified),n,n,0.708µM
SMILES,IMPase inh,HPGD block,ALDH1A1 inh
COC(=O)c1c(NC(=O)c2ccc(OC)cc2OC)sc2c1CCCCC2,n,x,x
COc1ccc(-n2cccc2C=O)cc1,x,n,11µM
COc1ccc(N=Cc2c(O)c3ccccc3oc2=O)cc1,n,n,n
O=C(CSc1nc2ccccc2s1)N1CCN(C(=O)c2ccco2)CC1,n,n,14µM
Cc1ccc(C(=O)CC(c2cccs2)S(=O)(=O)c2ccc(C)cc2)cc1 (stereo unspecified),x,n,n
CCn1c(C(=O)N2CCC(C(=O)NCc3cccs3)CC2)cc2sccc21,n,n,n
O=C(O)CCN=C1CCCc2ccccc2N1,n,n,31.6µM
O=C(CSc1nnc(-c2cnccn2)n1Cc1ccco1)c1ccccc1,n,16µM,n
Cc1ccccc1C(=O)Nc1sc2c(c1C(=O)N1CCCCC1)CCC(C(C)(C)C)C2 (stereo unspecified),n,x,x
CC1(C)C(=O)C2(CCCCC2)C(=O)OC1c1ccc(O)cc1 (stereo unspecified),n,n,n
COC(C(=O)Nc1cccc(F)c1)c1ccccc1 (stereo unspecified),n,n,n
O=c1c2ccccc2nc(SCc2cccc(F)c2)n1C1CCCC1,n,n,n
COc1cccc(-c2nn(-c3ccccc3)cc2CNC(C)Cn2cncn2)c1 (stereo unspecified),x,x,n
Cc1ccc(S(=O)(=O)c2cc(N3CCOCC3)nc(-c3ccccc3)n2)cc1,n,n,u
COc1cc(/C=N/n2c(-c3cc(C)[nH]n3)n[nH]c2=S)cc(OC)c1O,x,x,n
CCOC(=O)c1c(C)oc2c1c(C(c1ccncc1)N1CCOCC1)c(O)c1ccccc12 (stereo unspecified),n,n,13µM
